In PubChem BioAssay AID709 (SRMLSC, 2007):
Out of some 65,000 compounds screened, about 3,600 (5.5%) were called active. The sample holds actives, similar compounds and a random draw of the others, so the mix is not that of the screen.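 How the source made its calls: active means at 10 µM, mean starting fluorescence two-fold or more over control wells; inactive means the rest.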

Experiment: intrinsic fluorescence of library compounds, ex339/em460 – biochemical, MLSMR library, data from DPM-DC assay, artefact control, profiling panel (AID 709);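 further: signal is the first read of a kinetic run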
Settings: compound autofluorescence, ex339/em460 nm, NADH buffer; at 10 µM; hits give high values; 1 = no-compound wells, NADH background

Fluorescence fold increase, active:
C=CCNc1nnc(SCC(=O)N2CCCCC2)c2ccccc12 2.26, CCN1CCCC1CNc1ncnc2c1[nH]c1ccc(F)cc12 (stereo unspecified) 3.05, CCCc1cc(=O)oc2c(C)c(O)c(CN3CCCCC3)cc12 2.34, NC(=O)CSC1=Nc2ccccc2C2=NC(CCC(=O)NCc3ccc(F)cc3)C(=O)N12 (stereo unspecified) 3.51, Cc1nc2c(-c3ccccc3)c(C)[nH]n2c(=O)c1Cl 2.16, CCOC(=O)N1CCN(C(=O)c2cc3c(ccc4ccccc43)oc2=O)CC1 3.93, CC(C)(C)OC(=O)c1c(N)n(CCCN2CCCC2=O)c2nc3ccccc3nc12 3.76, CCOC(=O)N1CCN(C(=O)c2nn(-c3ccc(C)cc3)c(=O)c3c2c2ccccc2n3C)CC1 2.21, COCCNc1nc(-n2nc(C)cc2C)nc2sc3c(c12)CCCC3 3.57, CCOC(=O)N1CCN(C(=O)c2ccc3nc4cc(Cl)ccc4c(=O)n3c2)CC1 3.31, CN(CCc1ccccn1)S(=O)(=O)c1ccc2c3c(cccc13)C(=O)N2 3.89

Fluorescence fold increase, inactive:
Cc1cc(C)n2nc(C(=O)Oc3ccc4c(c3)OCO4)nc2n1 1.15, O=C(NCc1ccccn1)c1cc2ccccc2oc1=O 1.48, COc1ccccc1Nc1ncnc2c1oc1ccccc12 1.7, CN(c1ccc(C(=O)N2CCc3ccccc3C2)cc1)S(C)(=O)=O 1.11, Cc1nnc(SCC(=O)Nn2cnnc2)s1 1.03, COc1ccc(OCc2ccc(-c3nc4ccccc4c(=O)n3N)o2)cc1 1.1, O=C(O)c1ccc(NC(=O)C2CCCCC2)cc1 1.11, O=C(NCc1ccccn1)c1ccc2nc(-c3ccco3)c(-c3ccco3)nc2c1 1.72, COc1ccc2c(c1OC)C(=O)OC2c1c(O)nc(SC)n(-c2ccccc2)c1=O (stereo unspecified) 1.06, COc1ccc(NS(=O)(=O)c2ccc(NC(=O)C(C)(C(F)(F)F)C(F)(F)F)cc2)nn1 1.11, CCCc1[nH]nc2c1C(c1c(C)nn(-c3ccccc3)c1Cl)C(C#N)=C(N)O2 (stereo unspecified) 1.09, Cc1cccc2cc(CN(Cc3nnnn3Cc3ccccc3)C3CCCC3)c(=O)[nH]c12 1.03, COCCNC(=O)CSc1nc2c(n1-c1ccccc1)CCCC2 1.16, Cc1nc(NCc2ccccc2)c(C(N)=O)c2c1COC(C)(C)C2 1.89, Cc1cc(N2C(=O)c3ccc(C(=O)NCc4ccccc4)cc3C2=O)no1 1.1, O=S(=O)(c1cccc(S(=O)(=O)N2CCC(n3nnc4ccccc43)CC2)c1)N1CCCCC1 1.05, Cc1ccc(S(=O)(=O)NCC(=O)N(CC(=O)NC2CCCCC2)Cc2ccco2)cc1 1, COc1ccc2oc(=O)c(C(=O)N3CCN(c4ccccc4F)CC3)cc2c1 1.41, CCS(=O)(=O)N1CCCC(C(=O)NCc2ccc(C)cc2)C1 (stereo unspecified) 1.06, Cc1ccc(N2CCN(S(=O)(=O)N(C)C)CC2)cc1Cl 1.11, CCCSC1=C(C#N)C(c2ccccc2C)C(C(=O)OC)C(=O)N1 (stereo unspecified) 1.13, O=C(Cn1nnc2ccccc2c1=O)Nc1cc(C(F)(F)F)ccc1N1CCOCC1 1.02, COc1ccc(C(=O)Nc2cccnc2)cc1C(=O)Nc1cccnc1 1.05, COc1cccc(-c2nnc(N(C)C(=O)c3ccno3)s2)c1 1.38, CCCCCCn1c(CN2CCCCC2)nc2c1c(=O)n(C)c(=O)n2C 1.13, Cc1cccc(Cn2c(SCCO)nc3c2c(=O)n(C)c(=O)n3C)c1 0.95, C=C(Br)Cn1c(CCCC)nc2ccccc21 1.05, O=C(c1cccs1)N1CCN(C(=O)N2CCOCC2)CC1 1.11, CC1(C)CN=C(N2CCN(c3ncnc4sc5c(c34)CCCC5)CC2)S1 1.03, CCOC(=O)c1c(C)n(C)c2ccc(OC)c(NC(=O)CN3CCC4(CC3)OCCO4)c12 1.04, CCCCC(=O)N1CC2(C)CN(C(=O)CCCC)CC(C)(C1)C2=O 1.09, O=C(CS(=O)(=O)Cc1ccccc1)Nc1cccnc1 1.1, O=C(c1cccs1)N(C(=O)c1cccs1)c1ccccn1 1.09, Cc1nn(Cc2ccccc2)c(Cl)c1C(=O)OC1CCOC1=O (stereo unspecified) 1.07, Cc1cccc(N(CC(O)CN(C)C)S(=O)(=O)c2ccccc2)c1 (stereo unspecified) 1.08, Cc1nc2nc(COc3ccccc3)[nH]n2c(=O)c1C 1.17, COC(=O)c1ccc(OC(=O)c2nn(C)cc2Cl)c(OC)c1 1.11, COc1ccccc1C1/C(=C(/O)c2ccc(OC(C)C)cc2)C(=O)C(=O)N1c1cc(C)on1 (stereo unspecified) 1.06, CCOCCN(C=O)c1cccc(OC)c1 1.15, O=C1C2(c3ccccc3)CN(CCCO)CC1(c1ccccc1)CN(CCCO)C2 1
